According to PubChem BioAssay:
This is one part of the list. Calls of active or inactive are those of the source. Rule as the data show it, unless noted: active = activation above about 8.9%; inactive = the rest.

Assays:
[1] = target: Nuclear receptor coactivator 3 (Homo sapiens) (UniProt Q9Y6Q9); assay: SRC3 coactivator transcriptional activity inhibitors, confirmation, cell-based, luminescence, quadruplicate (AID 588792;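 active = mean inhibition over 43.08%, the solvent-only control mean plus 3 SD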;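 also: 0% = DMSO treated cells and 100% = gossypol at 36 µM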); conditions: HEK293 GAL4-SRC3 luciferase reporter, at 3.6 µM, stronger effect = higher value
[2] = tested on: transactivating tegument protein VP16 (Human herpesvirus 1), Gal4-VP16 luciferase reporter; assay: VP16 transactivation inhibitors, counter-screen for SRC3 inhibitor project, cell-based, luminescence, high throughput (AID 588794; in the data active = inhibition above about 30%); conditions: mammalian cells, VP16-driven luciferase reporter luminescence; at 3.6 µM; stronger effect = higher value
[3] = target: Nuclear receptor coactivator 1 (Homo sapiens) (UniProt Q15788); assay: SRC1 coactivator transcriptional activity inhibitors, confirmation, cell-based, luminescence, quadruplicate (AID 588820;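 active = mean inhibition above 46.68%, the untreated control wells mean plus 3 SD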;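 also: 0% = DMSO wells and 100% = gossypol 36 µM treated wells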); conditions: HEK293 GAL4-SRC1 luciferase reporter, at 3.6 µM, stronger effect = higher value
Chain of Nuclear receptor coactivator 1 (Homo sapiens) (Q15788 whole entry, looked up, the tested form may be a part): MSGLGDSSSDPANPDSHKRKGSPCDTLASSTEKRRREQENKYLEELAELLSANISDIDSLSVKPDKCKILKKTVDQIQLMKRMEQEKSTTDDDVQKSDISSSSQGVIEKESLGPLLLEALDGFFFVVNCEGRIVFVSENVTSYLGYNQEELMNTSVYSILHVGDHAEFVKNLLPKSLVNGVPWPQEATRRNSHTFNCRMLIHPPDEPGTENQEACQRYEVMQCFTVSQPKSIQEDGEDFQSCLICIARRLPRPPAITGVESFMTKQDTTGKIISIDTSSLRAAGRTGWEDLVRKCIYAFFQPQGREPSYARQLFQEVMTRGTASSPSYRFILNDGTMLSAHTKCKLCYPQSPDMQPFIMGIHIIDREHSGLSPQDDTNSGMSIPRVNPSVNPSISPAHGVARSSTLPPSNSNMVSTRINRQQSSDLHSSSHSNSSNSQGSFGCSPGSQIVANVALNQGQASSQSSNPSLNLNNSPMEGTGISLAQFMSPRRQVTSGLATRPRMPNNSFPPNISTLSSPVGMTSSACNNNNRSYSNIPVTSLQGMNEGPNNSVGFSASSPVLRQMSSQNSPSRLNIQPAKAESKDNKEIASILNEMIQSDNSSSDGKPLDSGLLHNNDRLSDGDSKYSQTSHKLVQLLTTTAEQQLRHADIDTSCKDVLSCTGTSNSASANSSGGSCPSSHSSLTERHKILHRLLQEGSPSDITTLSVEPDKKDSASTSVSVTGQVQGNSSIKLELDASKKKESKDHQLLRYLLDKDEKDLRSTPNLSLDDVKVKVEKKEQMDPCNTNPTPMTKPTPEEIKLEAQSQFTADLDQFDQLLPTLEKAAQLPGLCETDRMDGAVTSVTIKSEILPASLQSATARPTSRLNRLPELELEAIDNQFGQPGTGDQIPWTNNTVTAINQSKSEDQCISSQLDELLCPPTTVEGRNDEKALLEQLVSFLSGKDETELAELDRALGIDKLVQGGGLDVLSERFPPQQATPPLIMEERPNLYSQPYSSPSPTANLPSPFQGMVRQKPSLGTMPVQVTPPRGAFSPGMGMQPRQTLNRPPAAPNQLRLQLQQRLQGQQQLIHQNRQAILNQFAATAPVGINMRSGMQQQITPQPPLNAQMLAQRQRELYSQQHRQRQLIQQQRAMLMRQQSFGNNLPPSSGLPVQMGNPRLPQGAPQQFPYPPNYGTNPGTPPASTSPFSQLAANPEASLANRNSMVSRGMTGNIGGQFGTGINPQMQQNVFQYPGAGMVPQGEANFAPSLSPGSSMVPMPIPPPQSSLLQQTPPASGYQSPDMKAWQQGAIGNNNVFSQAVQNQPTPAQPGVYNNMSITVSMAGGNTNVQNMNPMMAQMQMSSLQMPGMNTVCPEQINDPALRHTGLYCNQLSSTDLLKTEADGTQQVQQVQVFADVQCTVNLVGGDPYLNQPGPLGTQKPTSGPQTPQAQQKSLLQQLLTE

[4] = VP16 transactivation inhibitors, counter-screen for SRC1 inhibitor project, cell-based, luminescence, high throughput (AID 588824; in the data active = inhibition above about 25%); conditions: cell-based VP16 transactivation luciferase luminescence; at 3.6 µM; stronger effect = higher value
[5] = target: Photoreceptor-specific nuclear receptor (Homo sapiens) (UniProt Q9Y5X4); assay: NR2E3 agonist confirmation in cells, cell-based, luminescence, CHO-S two-hybrid (AID 624378;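 active = average inhibition above a cutoff equal to the mean inhibition of all tested compounds plus one SD, cut at about 70% in these data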;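 also: 0% = DMSO in NR2E3 cells and 100% = DMSO in cells lacking NR2E3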); conditions: CHO-S mammalian two-hybrid NR2E3-NCOR, luciferase luminescence; at 3.98 µM; stronger effect = higher value
Chain of Photoreceptor-specific nuclear receptor (Homo sapiens) (Q9Y5X4 whole entry, looked up, the tested form may be a part): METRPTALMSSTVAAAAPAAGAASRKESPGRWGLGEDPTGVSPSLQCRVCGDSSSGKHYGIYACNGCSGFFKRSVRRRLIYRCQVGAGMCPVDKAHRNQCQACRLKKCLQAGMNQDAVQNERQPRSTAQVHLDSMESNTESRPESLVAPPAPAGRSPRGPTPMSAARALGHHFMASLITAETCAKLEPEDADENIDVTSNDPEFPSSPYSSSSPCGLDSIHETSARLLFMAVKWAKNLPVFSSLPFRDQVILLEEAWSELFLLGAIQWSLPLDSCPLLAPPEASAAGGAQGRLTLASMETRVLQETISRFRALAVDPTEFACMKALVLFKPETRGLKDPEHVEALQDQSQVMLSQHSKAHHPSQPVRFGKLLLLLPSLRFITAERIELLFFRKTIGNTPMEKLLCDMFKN

[6] = GAL4-VP16 reporter modulators, confirmation, counter-screen for NR2E3 agonist project, cell-based, luminescence, CHO-S, high throughput (AID 624379;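 active = mean inhibition above a cutoff equal to the average over all tested compounds plus one standard deviation, cut at about 70% in these data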;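 also: 0% = DMSO with VP16-transfected cells and 100% = DMSO with cells lacking VP16; higher means less reporter light so more repression of VP16 activity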); conditions: CHO-S GAL4-VP16 luciferase reporter, at 3.98 µM, stronger effect = higher value
[7] = Gal4-VP16 luciferase reporter inhibitors, counter-screen for COUP-TFII antagonist project, cell-based, luminescence, HEK293 (AID 687007; in the data active = inhibition above about 13%); conditions: at 8.5 µM, stronger effect = higher value
[8] = target: COUP transcription factor 2 (Homo sapiens) (UniProt P24468); assay: NR2F2 transcriptional activity inhibitors, confirmation, cell-based, luciferase reporter, HEK293, triplicate (AID 687008;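 active = mean inhibition over three repeats above a set limit taken from the earlier primary screen, cut at about 38% in these data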;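 also: 100% = cells given the luciferase reporter alone without the COUP-TF2 vector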); conditions: HEK293 NGFI-A luciferase reporter, luminescence; at 8.5 µM; stronger effect = higher value
Chain of COUP transcription factor 2 (Homo sapiens) (P24468 whole entry, looked up): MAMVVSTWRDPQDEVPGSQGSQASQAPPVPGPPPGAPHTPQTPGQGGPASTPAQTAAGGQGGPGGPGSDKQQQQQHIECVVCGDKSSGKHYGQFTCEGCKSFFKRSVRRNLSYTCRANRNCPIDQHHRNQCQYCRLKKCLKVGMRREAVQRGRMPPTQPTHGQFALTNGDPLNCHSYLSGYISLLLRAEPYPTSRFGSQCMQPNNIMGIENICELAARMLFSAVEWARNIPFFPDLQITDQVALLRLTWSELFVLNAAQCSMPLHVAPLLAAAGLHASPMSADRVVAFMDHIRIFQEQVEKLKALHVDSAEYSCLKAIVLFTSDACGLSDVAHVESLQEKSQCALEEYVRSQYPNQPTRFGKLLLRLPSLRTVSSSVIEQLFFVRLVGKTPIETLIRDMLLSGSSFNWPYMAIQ

[9] = tested on: HIV-1 integrase (multimerization); assay: HIV-1 IN multimer formation enhancers, counter-screen for LEDGF/p75 integration inhibitor project, biochemical, TR-FRET (AID 1053131); conditions: TR-FRET HIV-1 integrase multimerization, at 7.7 µM, stronger effect = higher value
[10] = TR-FRET optical interference artefacts, confirmation, artefact control for LEDGF/p75-dependent integration inhibitor project, biochemical, HIV-1 IN multimerization (AID 1053135;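 active = inhibition above the mean over all tested compounds plus 3 SD, which no compound reached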;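 also: 0% = integrase with antibodies and DMSO and 100% = antibodies without integrase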); conditions: TR-FRET optical interference counterscreen, at 7.7 µM, stronger effect = higher value
[11] = tested on: HIV-1 integrase / human LEDGF/p75 complex; assay: inhibitors of HIV-1 IN-LEDGF/p75 DNA integration, confirmation, biochemical, TR-FRET (AID 1053136; in the data active = inhibition above about 14%); conditions: TR-FRET LEDGF/p75-dependent HIV-1 integration, at 3.7 µM, stronger effect = higher value
[12] = STAT1 signaling activators, confirmation, cell-based, HTS, luciferase reporter (AID 1262;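 active = activation above a set limit carried over from the earlier primary STAT1 screen, cut at about 140% in these data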;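 also: simple ratio to median IFN-gamma plus DMSO wells so 0% means no light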); conditions: NIH 3T3 STAT1-luciferase reporter, IFN-gamma potentiation, luminescence; at 5.7 µM; stronger effect = higher value; 100% = IFN-gamma EC80 alone, no compound
[13] = NF-kB reporter activators, TNF-alpha stimulated, counter-screen for STAT1 activator project, cell-based, HEK293T, luciferase luminescence (AID 1306;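 active = activation above the mean of solvent-only control wells plus 3 SD, set per campaign, cut at about 130% in these data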;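 also: TNF-alpha given at a submaximal dose yielding about 80% of full reporter signal; values are well signal over median control so 100% means no change and 0% no light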); conditions: at 5.7 µM, stronger effect = higher value, 100% = TNF-alpha with vehicle only
[14] = target: Signal transducer and activator of transcription 3 (Homo sapiens) (UniProt P40763); assay: STAT3 reporter activation by STAT1 hits, confirmation, counter-screen for STAT1 activator project, U3A cells, luciferase, luminescence (AID 1316;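 active = activation above the solvent-only control well mean plus 3 SD, set per plate batch, cut at about 110% in these data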;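 also: 0% = no luminescence and 100% = median IL-6 plus DMSO wells; higher means more STAT3 reporter activation so hits are non-selective activators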); conditions: IL-6, luminescence, at 5.7 µM, stronger effect = higher value, 100 = IL-6 alone, no compound effect, cells lack STAT1
[15] = tested on: TLR4-MyD88 interaction (human), BLA complementation; assay: TLR4-MyD88 association inhibitors, retest, confirmation, cell-based, HeLa CL3-4, BLA complementation, FRET ratio (AID 941;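 active = mean inhibition across three repeat runs above about 25% carried over from the earlier screen, limit read from the data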;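 also: plate controls were DMSO only for no effect and clavulanic acid blocking BLA at full dose for full effect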); conditions: CCF4 FRET ratio, at 8.4 µM, stronger effect = higher value
[16] = inhibitors of full-length beta-lactamase reporter, confirmation, artefact control for TLR4-MyD88 binding inhibitor project, cell-based, HeLa, full-length BLA, CCF4 FRET ratio (AID 1237;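 active = mean inhibition over three repeats above about 26% taken from the earlier screen, limit read from the data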;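 also: HeLa cells stably expressing beta-lactamase reporter as counterscreen for TLR4-MyD88 inhibitors; 0% = DMSO and 100% = clavulanic acid full inhibition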); conditions: at 8.4 µM, stronger effect = higher value
[17] = target: Peroxisome proliferator-activated receptor gamma (Homo sapiens) (UniProt P37231); assay: agonists of PPARgamma SRC-2 coactivator recruitment, confirmation, biochemical, HTS (AID 1297; in the data active = activation above about 22%;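 also: 0% = vehicle alone and 100% = reference agonist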); conditions: biochemical SRC-2 recruitment by PPARgamma; at 8 µM; stronger effect = higher value
Chain of Peroxisome proliferator-activated receptor gamma (Homo sapiens) (P37231 whole entry, looked up): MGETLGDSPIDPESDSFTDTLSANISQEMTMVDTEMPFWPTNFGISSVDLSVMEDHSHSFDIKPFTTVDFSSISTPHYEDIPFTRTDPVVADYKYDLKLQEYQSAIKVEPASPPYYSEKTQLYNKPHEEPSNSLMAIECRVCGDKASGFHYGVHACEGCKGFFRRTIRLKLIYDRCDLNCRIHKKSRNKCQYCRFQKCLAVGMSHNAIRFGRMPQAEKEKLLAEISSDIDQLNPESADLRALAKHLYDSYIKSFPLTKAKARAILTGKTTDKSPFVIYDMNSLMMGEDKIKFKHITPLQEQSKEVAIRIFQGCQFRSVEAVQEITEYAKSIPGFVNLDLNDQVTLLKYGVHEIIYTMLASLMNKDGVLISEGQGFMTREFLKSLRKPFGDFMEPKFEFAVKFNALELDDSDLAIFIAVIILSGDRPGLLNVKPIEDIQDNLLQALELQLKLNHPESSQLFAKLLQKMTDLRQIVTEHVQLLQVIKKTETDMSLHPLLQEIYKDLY

[18] = target: Peroxisome proliferator-activated receptor gamma (Homo sapiens) (UniProt P37231); assay: PPARgamma agonists recruiting SRC-1 coactivator, confirmation, biochemical (AID 1300; in the data active = activation above about 20%;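 also: 0% = vehicle wells and 100% = reference agonist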); conditions: PPARgamma–SRC-1 coactivator recruitment biochemical assay; at 8 µM; stronger effect = higher value
[19] = target: Peroxisome proliferator-activated receptor gamma (Homo sapiens) + Nuclear receptor coactivator 3 (Homo sapiens) (UniProt P37231+Q9Y6Q9); assay: PPARgamma-driven SRC-3 coactivator recruitment agonists, confirmation, biochemical (AID 1301; in the data active = activation above about 24%;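 also: 0% = vehicle wells and 100% = reference agonist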); conditions: biochemical PPARgamma-SRC-3 coactivator recruitment, agonist mode; at 8 µM; stronger effect = higher value
[20] = compounds interfering with TAMRA-BSA probe, counter-screen for TCR-CD3 interaction inhibitor project, biochemical, fluorescence, TAMRA-labeled BSA (AID 652035; in the data active = inhibition above about 23%;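 also: 0% = buffer low control and 100% = reference high control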); conditions: TAMRA-labeled BSA probe fluorescence counterscreen; at 9.4 µM; stronger effect = higher value
[21] = tested on: T-cell receptor (TCR)-CD3 interaction, human; assay: TCR-CD3 interaction inhibitors, retest, confirmation, biochemical, fluorescence, TAMRA-labeled TCR probe (AID 652036; in the data active = inhibition above about 19%); conditions: TAMRA-labeled TCR probe fluorescence binding assay; at 9.4 µM; stronger effect = higher value
[22] = target: (Lyso)-N-acylphosphatidylethanolamine lipase (Mus musculus) (UniProt Q8VD66); assay: ABHD4 inhibitors, retest, confirmation, biochemical, fluorescence polarization, mouse (AID 720658;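 active = mean inhibition across replicates above the hit cutoff set in the primary screen, cut at about 30% in these data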;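 also: 0% = wild-type ABHD4 with DMSO and 100% = catalytically dead S159A mutant with DMSO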); conditions: purified mABHD4, FP-Rh probe fluorescence polarization; at 8.92 µM; stronger effect = higher value
Chain of (Lyso)-N-acylphosphatidylethanolamine lipase (Mus musculus) (Q8VD66 whole entry, looked up): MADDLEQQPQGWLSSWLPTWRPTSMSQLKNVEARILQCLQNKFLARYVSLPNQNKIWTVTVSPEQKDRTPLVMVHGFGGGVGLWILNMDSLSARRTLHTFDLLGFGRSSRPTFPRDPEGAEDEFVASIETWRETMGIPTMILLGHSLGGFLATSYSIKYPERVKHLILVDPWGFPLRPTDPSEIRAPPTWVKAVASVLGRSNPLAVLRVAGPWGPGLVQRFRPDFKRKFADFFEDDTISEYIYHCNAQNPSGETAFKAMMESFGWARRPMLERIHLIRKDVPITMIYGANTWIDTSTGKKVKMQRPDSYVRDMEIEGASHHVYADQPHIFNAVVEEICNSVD

[23] = target: Sphingosine 1-phosphate receptor 4 (Homo sapiens) (UniProt O95977); assay: S1P4 receptor antagonists, human, confirmation, cell-based (AID 1524; in the data active = inhibition above about 30%); conditions: S1P4-expressing cell line, antagonist mode, reporter read-out; at 4.98 µM; stronger effect = higher value
[24] = target: Sphingosine 1-phosphate receptor 1 (Homo sapiens) (UniProt P21453); assay: S1P1 receptor antagonists, human, counter-screen for S1P4 antagonist project, cell-based (AID 1564; in the data active = inhibition above about 40%;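 also: receptor stimulated with S1P near its EC80; 0% = agonist stimulated wells and 100% = vehicle only wells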); conditions: cell-based S1P1 antagonist counterscreen, at 4.98 µM, stronger effect = higher value
[25] = target: Protein-arginine deiminase type-4 (Homo sapiens) (UniProt Q9UM07); assay: human PAD4 inhibitors, confirmation, biochemical, fluorescence polarization (AID 488796;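 active = mean inhibition across replicates above the hit cutoff set by the earlier primary screen, cut at about 15% in these data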;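 also: inhibitors block active-site labeling by the probe so polarization falls; 0% = PAD4 with probe and DMSO and 100% = probe without PAD4 enzyme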); conditions: recombinant PAD4, RCA probe fluorescence polarization; at 6.36 µM; stronger effect = higher value
Chain of Protein-arginine deiminase type-4 (Homo sapiens) (Q9UM07 whole entry, looked up): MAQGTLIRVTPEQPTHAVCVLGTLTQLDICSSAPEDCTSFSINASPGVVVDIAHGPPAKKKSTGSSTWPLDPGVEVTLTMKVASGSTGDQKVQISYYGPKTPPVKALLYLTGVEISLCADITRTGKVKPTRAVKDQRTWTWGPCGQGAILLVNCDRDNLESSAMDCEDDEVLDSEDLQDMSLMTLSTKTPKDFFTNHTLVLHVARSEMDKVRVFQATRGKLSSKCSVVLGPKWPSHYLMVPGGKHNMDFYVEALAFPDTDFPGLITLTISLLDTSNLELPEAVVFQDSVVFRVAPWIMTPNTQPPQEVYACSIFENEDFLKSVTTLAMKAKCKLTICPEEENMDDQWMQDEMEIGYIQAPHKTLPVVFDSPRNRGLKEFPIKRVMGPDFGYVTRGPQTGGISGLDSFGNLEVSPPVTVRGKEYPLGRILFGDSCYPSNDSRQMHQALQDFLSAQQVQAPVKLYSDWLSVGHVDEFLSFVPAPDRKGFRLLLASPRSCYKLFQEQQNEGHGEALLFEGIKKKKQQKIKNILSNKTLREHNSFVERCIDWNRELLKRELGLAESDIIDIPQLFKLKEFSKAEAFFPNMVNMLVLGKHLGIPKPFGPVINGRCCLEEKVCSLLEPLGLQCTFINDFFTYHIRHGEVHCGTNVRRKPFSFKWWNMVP

[26] = target: Toll-like receptor 9 (Homo sapiens) (UniProt Q9NR96); assay: TLR9-MyD88 association inhibitors, retest, confirmation, cell-based, CHO, BLA complementation, fluorescence, triplicate (AID 540250;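 active = mean inhibition across three repeats above about 21% taken from the earlier screen, limit read from the data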;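 also: blue over green emission ratio reports constitutive TLR9 MyD88 association via BLA complementation; 0% = DMSO vehicle wells and 100% = clavulanate BLA inhibitor wells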); conditions: CCF4 FRET ratio, at 4.98 µM, stronger effect = higher value
[27] = beta-lactamase reporter inhibitors in CHO cells, artefact control for TLR9-MyD88 binding inhibitor project, cell-based, fluorescence (AID 540251;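 active = mean inhibition above a 50% cutoff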;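 also: counterscreen of TLR9-MyD88 hits on CMV-driven BLA in CHO-K1 cells; 0% = DMSO alone and 100% = clavulanate blocking BLA; higher means less blue over green ratio so more BLA blockade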); conditions: CHO-BLA cells, CCF4 FRET ratio, at 4.98 µM, stronger effect = higher value
[28] = CHO cell viability loss – luminescence, single concentration, cytotoxicity control for TLR9-MyD88 binding inhibitor project (AID 588336; in the data active = inhibition above about 11%); conditions: TLR9-MyD88 CHO cells cytotoxicity, at 4.98 µM, stronger effect = higher value
[29] = target: Receptor-interacting serine/threonine-protein kinase 2 (Homo sapiens) (UniProt O43353); assay: NOD2-RIPK2 binding disruptors, retest, confirmation, fluorescence, CHO cells, BLA complementation, triplicate (AID 624370;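 active = mean inhibition across replicates above a set limit taken from the earlier primary screen, cut at about 21% in these data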;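 also: 0% = DMSO-only wells and the high end = clavulanate BLA-blocked wells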); conditions: CCF4 FRET, at 4.98 µM, stronger effect = higher value
Chain of Receptor-interacting serine/threonine-protein kinase 2 (Homo sapiens) (O43353 whole entry, looked up): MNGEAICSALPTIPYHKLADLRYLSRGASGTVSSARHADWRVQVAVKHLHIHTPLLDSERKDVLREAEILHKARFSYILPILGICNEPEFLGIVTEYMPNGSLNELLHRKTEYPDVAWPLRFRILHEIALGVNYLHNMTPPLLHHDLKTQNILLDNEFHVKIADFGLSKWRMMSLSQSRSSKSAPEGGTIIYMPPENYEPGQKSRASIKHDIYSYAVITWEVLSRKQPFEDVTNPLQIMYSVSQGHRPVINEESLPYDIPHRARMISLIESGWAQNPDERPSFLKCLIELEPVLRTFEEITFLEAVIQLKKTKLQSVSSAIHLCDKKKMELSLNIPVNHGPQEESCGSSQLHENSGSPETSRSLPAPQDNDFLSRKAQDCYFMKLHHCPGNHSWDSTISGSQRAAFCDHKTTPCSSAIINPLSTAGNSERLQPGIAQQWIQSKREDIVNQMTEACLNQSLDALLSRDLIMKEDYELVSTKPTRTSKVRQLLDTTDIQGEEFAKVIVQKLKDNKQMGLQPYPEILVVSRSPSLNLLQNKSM

[30] = beta-lactamase reporter inhibitors in CHO cells, confirmation, artefact control for NOD2-RIPK2 interaction inhibitor project, cell-based, CHO-K1 CMV-bla, CCF4 FRET, fluorescence (AID 624371;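 active = mean inhibition above the low-control mean inhibition plus three low-control SD, cut at about 11% in these data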;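 also: 0% = DMSO only wells and 100% = clavulanate high control wells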); conditions: CCF4 FRET ratio, counterscreen, at 4.98 µM, stronger effect = higher value
[31] = StAR promoter reporter inhibitors, counter-screen for LRH-1 inverse agonist project, cell-based, luminescence, high throughput (AID 651611; in the data active = inhibition above about 28%); conditions: StAR promoter luciferase reporter counterscreen, at 3.6 µM, stronger effect = higher value
[32] = target: Nuclear receptor subfamily 5 group A member 2 (Homo sapiens) (UniProt O00482); assay: LRH-1 (NR5A2) inverse agonists, retest, confirmation, cell-based, luminescence (AID 651613; in the data active = inhibition above about 42%;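 also: HEK293T cells co-transfected with LRH-1 and StAR promoter luciferase reporter; 0% = vehicle wells and 100% = parental cells lacking receptor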); conditions: cell-based LRH-1 luciferase reporter, inverse agonism; at 3.6 µM; stronger effect = higher value
[33] = target: Steroidogenic factor 1 (Homo sapiens) (UniProt Q13285); assay: SF1 (NR5A1) inverse agonists, counter-screen for LRH-1 inverse agonist project, cell-based, luminescence, high throughput (AID 651614; in the data active = inhibition above about 44%;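 also: cells cotransfected with StAR promoter reporter and SF1 expression vector; 0% = vehicle on cells with receptor and 100% = vehicle on cells lacking receptor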); conditions: cell-based SF1 luciferase reporter, at 3.6 µM, stronger effect = higher value
Chain of Steroidogenic factor 1 (Homo sapiens) (Q13285 whole entry, looked up, the tested form may be a part): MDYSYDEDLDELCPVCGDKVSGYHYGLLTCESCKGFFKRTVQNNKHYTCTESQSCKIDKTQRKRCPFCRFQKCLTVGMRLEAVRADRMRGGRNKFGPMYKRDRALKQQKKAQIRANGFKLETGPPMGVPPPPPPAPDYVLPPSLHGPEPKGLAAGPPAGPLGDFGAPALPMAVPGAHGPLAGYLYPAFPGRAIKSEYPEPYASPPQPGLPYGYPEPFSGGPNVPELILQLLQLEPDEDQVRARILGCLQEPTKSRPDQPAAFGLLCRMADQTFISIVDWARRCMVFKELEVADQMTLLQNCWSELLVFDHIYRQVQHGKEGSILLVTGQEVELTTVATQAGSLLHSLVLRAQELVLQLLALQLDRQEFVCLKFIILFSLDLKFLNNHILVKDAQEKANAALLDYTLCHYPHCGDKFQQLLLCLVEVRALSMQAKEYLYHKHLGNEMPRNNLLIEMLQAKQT

[34] = VP16 transactivation reporter inhibitors, counter-screen for LRH-1 inverse agonist project, cell-based, luminescence, high throughput (AID 651615; in the data active = inhibition above about 33%); conditions: Gal4-VP16 luciferase reporter cells, at 3.6 µM, stronger effect = higher value
[35] = tested on: transactivating tegument protein VP16 (Human herpesvirus 1); assay: VP16 transactivation reporter inhibitors, counter-screen for SRC2 inhibitor project, cell-based, luminescence, single concentration (AID 652007; in the data active = inhibition above about 36%); conditions: cell-based VP16 transactivation luciferase reporter, at 8.9 µM, stronger effect = higher value
[36] = target: Nuclear receptor coactivator 2 (Homo sapiens) (UniProt Q15596); assay: SRC2 coactivator transcriptional activity inhibitors, confirmation, cell-based, luminescence, HEK293, triplicate (AID 652008;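 active = mean inhibition above 46.5%, the solvent-only control mean plus 3 SD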;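 also: 0% = DMSO-treated cells and 100% = Gossypol at 36 µM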); conditions: HEK293 GAL4-SRC2 luciferase reporter, at 8.9 µM, stronger effect = higher value
[37] = target: Serine protease HTRA1 (Homo sapiens) (UniProt Q92743); assay: HTRA1 protease inhibitors, retest, confirmation, biochemical, fluorescence polarization (AID 540248;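 active = mean inhibition over three repeats above a set limit taken from the earlier primary screen, cut at about 37% in these data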;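 also: 0% = HTRA1 with DMSO and 100% = wells lacking HTRA1; inhibitors block probe binding so polarization drops and inhibition rises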); conditions: recombinant HTRA1, FP-rhodamine activity-based probe, at 5.96 µM, stronger effect = higher value

COc1ccc2c(c1)c(=Cc1ccc(N(C)C)cc1)c1cc(-c3ccccc3)[n+](C)n12
active: inhibition [1] 68.3% | inhibition [2] 82% | inhibition [3] 69.4% | inhibition [4] 83.8% | inhibition [5] 99% | inhibition [6] 81.4% | inhibition [7] 40.1% | inhibition [8] 86.4%
inactive: activation [9] 6.29% | inhibition [10] -22.4% | inhibition [11] -6.4%

Cn1nnc2cc(C(=O)NCCC3=CCCCC3)ccc21
inactive: activation (% of control) [13] 117%
active: activation (% of control) [12] 171% | activation (% of control) [14] 119%

CCN(CC)c1ccc2oc(=O)c(C)nc2c1
inactive: inhibition [15] 4.42% | inhibition [16] 4.01% | activation [17] 7.05% | activation [18] 6.29% | activation [19] 3.97%

Cc1ccc(Cc2cnc(N)s2)o1
inactive: inhibition [20] 0.16% | inhibition [21] 2.57% | activation [9] 6.28% | inhibition [10] -22.6% | inhibition [11] 10.6%

O=C1C=CC(=O)N1c1ccc(N2CCCCC2)cc1
inactive: inhibition [22] 17.5% | activation [9] 1.69% | inhibition [10] -8.48% | inhibition [11] 5.47%

O=C(Nc1ccccc1Cl)/C(Cl)=C(\Cl)S(=O)c1ccccc1 (centres undefined)
active: inhibition [23] 117% | inhibition [26] 39.3% | inhibition [28] 96.4% | inhibition [29] 78.8% | inhibition [30] 37.3% | inhibition [5] 90.1% | inhibition [31] 57.7% | inhibition [32] 88.7% | inhibition [33] 80.1% | inhibition [34] 80.8% | inhibition [35] 94.7% | inhibition [36] 95.9% | inhibition [7] 78.8% | inhibition [8] 101%
inactive: inhibition [15] 11.5% | inhibition [16] 14.5% | inhibition [24] 39.3% | inhibition [25] 14.2% | inhibition [27] 24.5% | inhibition [6] 47.4%

Cc1nc(Cl)c2oc3ccccc3c2n1
active: inhibition [15] 39%
inactive: inhibition [16] 20.8% | inhibition [25] 7.72%

CN(c1ccc(C(=O)NCCC2=CCCCC2)cc1)S(C)(=O)=O
inactive: activation (% of control) [13] 124%
active: activation (% of control) [12] 177% | activation (% of control) [14] 121%

Cc1cc(C(=O)N/N=C/c2ccc(O)c([N+](=O)[O-])c2)c(C)n1-c1ccc(F)cc1
inactive: inhibition [10] -71.4%
active: inhibition [37] 120% | inhibition [22] 74% | activation [9] 14.2% | inhibition [11] 17.8%
